Results taken from PubChem BioAssay AID1159580 (chemical genetic matrix, 2015).
In all, about 5,500 compounds went through this assay and about 2,000 (36%) were called active. Inconclusive results (about 18%) are left out. Rule as the data show it: active = normalized growth mostly below about 0.91 (no sharp cut-off); inconclusive = no clear call, values can overlap the other calls; inactive = mostly above about 0.92. This is one part of the list.

Assay: chemical genetic growth profiling, strain panel (AID 1159580);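 also: tested at 20 µM; growth read once vehicle control cultures reached saturation at 30 °C; 1 = growth at the plate median or of vehicle wells; lower values mean less growth of the strain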
Details: growth OD

Measured: normalized growth

COc1cc2cc3c4cc(OC)c(OC)cc4cc[n+]3c(C)c2cc1OC
inactive: S. cerevisiae deletion strains, locus YJR043C, strain POL32, active compounds read low 0.98 | S. cerevisiae deletion strains, locus YJR066W, strain TOR1, active compounds read low 0.964 | S. cerevisiae deletion strains, locus YKL009W, strain mrt4, active compounds read low 0.997 | S. cerevisiae deletion strains, locus YKL068W, active compounds read low 1.01 | S. cerevisiae deletion strains, locus YKL085W, strain MDH1 (second series), active compounds read low 1.03 | S. cerevisiae deletion strains, locus YKL085W, strain MDH1, active compounds read low 1.03 | S. cerevisiae deletion strains, locus YKL160W, strain elf1, active compounds read low 0.988 | S. cerevisiae deletion strains, locus YKL190W, strain CNB1, active compounds read low 1.01 | S. cerevisiae deletion strains, locus YKR001C, strain vps1, active compounds read low 1.05 | S. cerevisiae deletion strains, locus YKR026C, strain gcn3, active compounds read low 1.02 | S. cerevisiae deletion strains, locus YKR091W, strain srl3, active compounds read low 1 | S. cerevisiae deletion strains, locus YLL001W, strain dnm1, active compounds read low 1.01 | S. cerevisiae deletion strains, locus YLL026W, active compounds read low 1.02 | S. cerevisiae deletion strains, locus YLL041C, strain sdh2, active compounds read low 1.02 | S. cerevisiae deletion strains, locus YLR027C, strain aat2, active compounds read low 1.03 | S. cerevisiae deletion strains, locus YLR039C, strain RIC1, active compounds read low 1.11 | S. cerevisiae deletion strains, locus YLR058C, strain SHM2, active compounds read low 0.998 | S. cerevisiae deletion strains, locus YLR102C, strain apc9, active compounds read low 1.01 | S. cerevisiae deletion strains, locus YLR113W, strain HOG1, active compounds read low 0.992 | S. cerevisiae deletion strains, locus YLR221C, strain rsa3, active compounds read low 1.02 | S. cerevisiae deletion strains, locus YLR258W, strain gsy2, active compounds read low 0.982 | S. cerevisiae deletion strains, locus YLR262C, strain YPT6 (second series), active compounds read low 1.03 | S. cerevisiae deletion strains, locus YLR262C, strain YPT6, active compounds read low 1.14 | S. cerevisiae deletion strains, locus YLR268W, strain sec22, active compounds read low 1.02 | S. cerevisiae deletion strains, locus YLR320W, strain mms22, active compounds read low 1 | S. cerevisiae deletion strains, locus YLR330W, strain CHS5, active compounds read low 1.01 | S. cerevisiae deletion strains, locus YLR342W, strain FKS1 (second series), active compounds read low 0.98 | S. cerevisiae deletion strains, locus YLR342W, strain FKS1, active compounds read low 1.02 | S. cerevisiae deletion strains, locus YLR357W, strain rsc2, active compounds read low 1.01 | S. cerevisiae deletion strains, locus YLR370C, strain arc18, active compounds read low 1.02 | S. cerevisiae deletion strains, locus YLR371W, strain rom2, active compounds read low 1.02 | S. cerevisiae deletion strains, locus YLR384C, strain iki3, active compounds read low 1.01 | S. cerevisiae deletion strains, locus YLR418C, strain cdc73, active compounds read low 0.966 | S. cerevisiae deletion strains, locus YML016C, strain PPZ1, active compounds read low 1.02 | S. cerevisiae deletion strains, locus YML032C, strain rad52, active compounds read low 0.925 | S. cerevisiae deletion strains, locus YML120C, strain ndi1, active compounds read low 1 | S. cerevisiae deletion strains, locus YML124C, strain tub3, active compounds read low 1.01 | S. cerevisiae deletion strains, locus YMR058W, strain fet3, active compounds read low 1.02 | S. cerevisiae deletion strains, locus YMR078C, strain ctf18, active compounds read low 1.02 | S. cerevisiae deletion strains, locus YMR125W, strain sto1, active compounds read low 0.999 | S. cerevisiae deletion strains, locus YMR129W, active compounds read low 1.01 | S. cerevisiae deletion strains, locus YMR205C, strain PFK2, active compounds read low 0.979 | S. cerevisiae deletion strains, locus YMR223W, strain ubp8, active compounds read low 0.982 | S. cerevisiae deletion strains, locus YMR231W, strain pep5, active compounds read low 0.949 | S. cerevisiae deletion strains, locus YMR307W, strain GAS1, active compounds read low 1.02 | S. cerevisiae deletion strains, locus YNL067W, strain RPL9B, active compounds read low 1.01 | S. cerevisiae deletion strains, locus YNL071W, strain lat1, active compounds read low 1 | S. cerevisiae deletion strains, locus YNL183C, strain NPR1, active compounds read low 0.938 | S. cerevisiae deletion strains, locus YNL209W, strain ssb2, active compounds read low 1 | S. cerevisiae deletion strains, locus YNL233W, strain BNI4, active compounds read low 0.995 | S. cerevisiae deletion strains, locus YNL248C, strain rpa49, active compounds read low 1.01 | S. cerevisiae deletion strains, locus YNL250W, strain rad50, active compounds read low 1 | S. cerevisiae deletion strains, locus YNL271C, strain bni1, active compounds read low 1.02 | S. cerevisiae deletion strains, locus YNL298W, strain CLA4, active compounds read low 1.01 | S. cerevisiae deletion strains, locus YNL307C, strain MCK1, active compounds read low 1.01 | S. cerevisiae deletion strains, locus YNL322C, strain KRE1 (second series), active compounds read low 1 | S. cerevisiae deletion strains, locus YNR049C, strain mso1, active compounds read low 1.04 | S. cerevisiae deletion strains, locus YNR052C, strain pop2, active compounds read low 0.978 | S. cerevisiae deletion strains, locus YOL006C, strain TOP1, active compounds read low 1.04 | S. cerevisiae deletion strains, locus YOL012C, strain htz1 1.07 | S. cerevisiae deletion strains, locus YOL147C, strain pex11, active compounds read low 1.03 | S. cerevisiae deletion strains, locus YOR001W, strain rrp6, active compounds read low 1.03 | S. cerevisiae deletion strains, locus YOR061W, strain CKA2, active compounds read low 1.01 | S. cerevisiae deletion strains, locus YOR069W, strain VPS5, active compounds read low 1.01 | S. cerevisiae deletion strains, locus YOR070C, strain gyp1, active compounds read low 1.02 | S. cerevisiae deletion strains, locus YOR080W, strain dia2, active compounds read low 1.01 | S. cerevisiae deletion strains, locus YOR083W, strain WHI5, active compounds read low 0.985 | S. cerevisiae deletion strains, locus YOR106W, strain vam3, active compounds read low 0.981 | S. cerevisiae deletion strains, locus YOR136W, strain idh2, active compounds read low 1.02 | S. cerevisiae deletion strains, locus YOR144C, strain elg1, active compounds read low 1.01 | S. cerevisiae deletion strains, locus YOR184W, strain ser1, active compounds read low 0.993 | S. cerevisiae deletion strains, locus YOR231W, strain MKK1, active compounds read low 0.983 | S. cerevisiae deletion strains, locus YOR265W, strain rbl2, active compounds read low 1.01 | S. cerevisiae deletion strains, locus YOR270C, strain vph1, active compounds read low 1.08 | S. cerevisiae deletion strains, locus YOR290C, strain snf2, active compounds read low 0.982 | S. cerevisiae deletion strains, locus YOR316C, strain cot1, active compounds read low 1.02 | S. cerevisiae deletion strains, locus YPL051W, strain arl3, active compounds read low 1.02 | S. cerevisiae deletion strains, locus YPL055C, strain LGE1, active compounds read low 0.999 | S. cerevisiae deletion strains, locus YPL078C, strain atp4, active compounds read low 1 | S. cerevisiae deletion strains, locus YPL106C, strain sse1, active compounds read low 0.983 | S. cerevisiae deletion strains, locus YPL240C, strain hsp82, active compounds read low 1 | S. cerevisiae deletion strains, locus YPL256C, strain CLN2, active compounds read low 0.968 | S. cerevisiae deletion strains, locus YPR119W, strain clb2, active compounds read low 1.01 | S. cerevisiae deletion strains, locus YPR141C, strain kar3, active compounds read low 1.01 | S. cerevisiae deletion strains, locus YPR163C, strain tif3, active compounds read low 1.01 | S. cerevisiae deletion strains, locus YPR167C, strain met16, active compounds read low 0.997 | S. cerevisiae deletion strains, strain wtn01, active compounds read low 1.02 | S. cerevisiae strains, strain wild type, active compounds read low 1
